Screens as filed in PubChem.
TROY signal inh – blocks TROY-dependent signaling in reporter cells; inhibition, % at 10 µM; Q293 LMP1-TROYcd NF-kB luciferase reporter, 4 h; 0.98% of 360,000 active;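 active = compounds whose plate-normalised and pattern-corrected inhibition of the luciferase reporter signal at the single screening dose is 50% or more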
TWEAK-Fn14 inh – blocks TWEAK-Fn14 interaction in a reporter cell assay; inhibition, % at 10 µM; TWEAK-stimulated Fn14 reporter cells, luciferase luminescence, 8 h; AID 1159606; 2% of 360,000 active; in the data active = inhibition above about 50%
CF NFkB block – blocks PAF-induced NF-kB reporter in cystic fibrosis cells; KKLEB NF-kB-GFP reporter, GFP fluorescence overnight; inhibition, % at 5 µM; 0.86% of 360,000 active;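 active = at least 50% inhibition at 5 µM, scaled per plate between neutral and stimulator controls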;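 note: PAF is a Pseudomonas aeruginosa culture filtrate used as stimulus; plate controls were PAF-stimulated DMSO wells for no effect and unstimulated DMSO wells for full effect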
LGR2 inh – inhibitors of bursicon-induced Drosophila LGR2 receptor cAMP signaling. HEK293 LGR2, CRE-luciferase, bursicon-stimulated, 4 h. inhibition, % at 9.99 µM. 0.35% of 380,000 active;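 active = drop in luminescence signal, shown as inhibition above about 50% in the replicate tests, limit read from the data, passing the limit was not always enough; inconclusive = probably only some replicates passing the limit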;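 note: agonist challenge used bursicon conditioned medium at about half maximal strength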
EWS-Fli block – EWS/Fli transcriptional activity inhibition | A673 NR0B1-luciferase reporter, viability-normalised | inhibition, % at 12.6 µM | 0.67% of 350,000 active | AID 651661;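 active = mean inhibition of at least 50% after viability correction, with every replicate also passing that limit; inconclusive = mean reaches 50% but only one of two replicates passes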;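 note: firefly luciferase signal divided by Alamar Blue viability fluorescence both relative to DMSO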
KKLEB cytotox – counter-screen for CF NF-kB inhibitors: cytotoxicity. KKLEB CF airway cells viability, ATPlite luminescence, overnight; hits give low values; cells stimulated with P. aeruginosa culture filtrate. activity change (cytotoxicity), % at 5 µM. 0.36% of 360,000 active;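 active = corrected activity change at or below -50% at 5 µM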
CF NFkB conf – confirmation of cystic fibrosis induced NF-kB inhibitors; inhibition, % at 5 µM; shares compounds with CF NFkB block; KKLEB CF airway cells, PAF-induced NF-kB-GFP fluorescence, overnight; 64% of 1,300 active; AID 602472; in the data active = inhibition above about 40%;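 note: stimulus PAF is a Pseudomonas aeruginosa filtrate and not platelet activating factor; plate controls were DMSO wells with stimulus for no effect and unstimulated DMSO wells for full effect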
An asterisk follows results filed as active; u = inconclusive; x = no result shown. Only some compounds are listed: those with a hit (about 2.6% of all), similar ones and a draw of the others.

SMILES	TROY signal inh	TWEAK-Fn14 inh	CF NFkB block	LGR2 inh	EWS-Fli block	KKLEB cytotox	CF NFkB conf
COc1ccc(-c2cc(NC=O)c3ncc(-c4ccc(C(C)=O)cc4)n3c2)cc1OC	16	10	50*	1	10	-19	33
CCCC(=O)O[C@]1(C(=O)CCl)[C@@H](C)C[C@H]2[C@@H]3CCC4=CC(=O)C=C[C@]4(C)[C@@]3(F)C(=O)C[C@@]21C	17	-33	91*	-8	7	-3	2
C[C@@H]1CCCCO[C@H](CN(C)C(=O)Nc2cccc3ccccc23)[C@H](C)CN([C@@H](C)CO)C(=O)c2cc(NC(=O)c3ccccc3)ccc2O1	x	x	x	1	2	x	x
CCC(=O)O[C@]1(C(=O)CCl)[C@@H](C)C[C@H]2[C@@H]3CCC4=CC(=O)C=C[C@]4(C)[C@@]3(F)[C@@H](O)C[C@@]21C	8	-16	77*	-3	5	17	18
Cc1nn(C)cc1NC(=O)C[C@@H]1CC[C@@H]2[C@@H](COc3ccc(NC(=O)c4cccc(F)c4)cc3C(=O)N2C)O1	x	x	x	-4	1	x	x
O=S(=O)(c1ccccc1F)N1[C@@H]2CNC[C@H]1C2c1ccc(-c2cccnc2)cc1 (stereo partly specified)	x	x	x	-12	13	x	x
CC1(CCc2ccccc2)NC(=O)N(CC(=O)N2CCc3ccccc32)C1=O (stereo unspecified)	12	-1	-22	-1	3	-10	x
CSc1ccc(/C=C(\C#N)C(=O)NC2CCCCC2C)cc1 (stereo unspecified)	-11	35	53*	20	-8	-29	17
C[C@@H]1CCCCO[C@H](CN(C)C(=O)CCCN(C)C)[C@@H](C)CN([C@H](C)CO)C(=O)c2cc(NS(=O)(=O)c3cn(C)cn3)ccc2O1	x	x	x	-11	-2	x	x
Cc1cc(N2CCCCC2)n2nc(C)c(-c3ccccc3)c2n1	12	1	8	x	x	-14	x
COc1ccc(-c2csc(/C(C#N)=C\c3ccc(O)c([N+](=O)[O-])c3)n2)cc1OC	36	60*	79*	-14	14	-2	80*
O=C(O)c1ccc(N=NNc2cccc([N+](=O)[O-])c2)cc1	-64	15	6	-47	-2	0	x
CCCCCCc1cc2cc(C(=O)Nc3ccccc3OC)c(=O)oc2cc1O	6	12	54*	3	x	-42	55*
CC(=O)c1ccc(-c2cnc3c(NC=O)cc(-c4ccc(C(=O)N5CCOCC5)cc4)cn23)cc1	13	4	39	16	0	-17	x
Cc1ccc(S(=O)(=O)Nc2ccc(O)c(Sc3ncn[nH]3)c2)cc1	9	8	9	9	14	-2	x
CCOc1cc(Br)c(Br)c(C=Nc2ccc(NC(C)=O)cc2)c1O	6	11	69*	x	-5	-1	61*
O=C(NCc1ccco1)c1ccccc1NS(=O)(=O)c1ccc(Cl)s1	7	2	8	x	x	5	x
CC(=O)c1c(OC(=O)c2ccc(C)cc2)c2ccccc2n1C	17	33	4	21	12	2	x
O=C(Nc1ccccc1)Nc1ncc([N+](=O)[O-])s1	47	81*	57*	65*	14	-42	87*
Nc1ccc(C(=O)NNC(=O)C2COc3ccccc3O2)cc1[N+](=O)[O-] (stereo unspecified)	11	-20	-2	1	6	-1	x
COCc1cc(=O)[nH]c(SCCS(=O)(=O)c2ccc(Cl)cc2Cl)n1	13	55*	100*	9	25	-43	-15
Cc1ccc(-c2onc3ccc(C(=O)/C=C/N(C)C)cc23)cc1	-53	17	68*	-5	-9	-3	47*
O=c1oc(-c2ccco2)nc2c1cnn2-c1ccccc1	15	12	-5	x	x	4	x
COc1ccc2[nH]c(C)cc(=O)c2c1	11	8	4	x	x	-3	x
N#CC(C#N)c1ccnc2ccccc12	43	59*	58*	20	5	-14	46*
SMILES	TROY signal inh	TWEAK-Fn14 inh	CF NFkB block	LGR2 inh	EWS-Fli block	KKLEB cytotox	CF NFkB conf
CC(C)(C)c1cc(N2CCOCC2)n2ncc(-c3ccc(Cl)cc3)c2n1	-21	-18	16	1	-28	-6	x
C[C@@H]1CN([C@@H](C)CO)S(=O)(=O)c2ccc(-c3cccc(F)c3)cc2O[C@@H]1CN(C)C(=O)C1CC1	x	x	x	11	-9	x	x
CCN1CCS/C1=C/C=C/C1=[N+](CC)CCS1	31	39	20	x	x	-10	x
COc1ccc(-c2csc3ncnc(NCCN4CCOCC4)c23)cc1	43	45	56*	x	x	-17	82*
CC1CCN(CC(CS(=O)(=O)c2ccc([N+](=O)[O-])cc2)N2CCC(C)CC2)CC1 (stereo unspecified)	-1	8	96*	-14	16	-42	88*
CC1(C)Cc2c(ccc3ccccc23)C(=O)N1	2	24	69*	x	x	-6	78*
CC(C)(C)c1ccc(C(=O)CC(Sc2ccc(Cl)cc2)C(=O)O)cc1 (stereo unspecified)	19	26	88*	46	5	-16	4
C=C1CCC[C@]2(C)C[C@H]3OC(=O)C(CN4CCCCC4CO)[C@H]3CC12 (stereo partly specified)	25	51*	75*	22	-13	-9	15
Cc1ccnc(NC(=O)Cc2ccc(-c3ccccc3)cc2)c1	41	48	62*	34	x	-17	58*
CCOc1ccc(-n2cc(-c3ccccc3)c3c(N4CCOCC4)ncnc32)cc1	18	21	91*	u	4	-20	95*
COc1ccc(S(=O)(=O)Nc2ccc3c(c2)C(=O)N([C@H](C)CO)C[C@H](C)[C@@H](CN(C)C(=O)Nc2cccc4ccccc24)O3)cc1	x	x	x	-6	-9	x	x
C[C@H]1CN([C@@H](C)CO)C(=O)c2cccc(NC(=O)Nc3ccccc3)c2O[C@@H]1CN(C)S(=O)(=O)c1cccs1	x	x	x	-8	1	x	x
COc1ccc(/C=C2/SC(=S)N(Cc3ccccc3)C2=O)cc1O	-27	-22	-5	-34	-1	7	x
O=C(Nc1ccc(Cl)cc1)c1nc[nH]c1C(=O)NCCCCNC(=O)c1[nH]cnc1C(=O)Nc1ccc(Cl)cc1	7	50	79*	-5	5	-13	102*
Cc1ccccc1-c1cnc2c(c1)C(=O)N([C@@H](C)CO)C[C@H](C)[C@@H](CN(C)Cc1cccnc1)O2	x	x	x	0	1	x	x
